Laboratory results as given in PubChem BioAssay (Tox21).
Values without a mark were called inactive. Records with an inconclusive call do not appear. Entries that show only a call come without a potency. Calls of active or inactive are those of the source. Unless noted, the call rests on the fitted dose curve; in most records, active means well fitted curve in the direction sought with a large enough effect in the repeat runs; inconclusive means weak or mixed curves; inactive means no such curve, though single readings can be large; an effect the other way counts as inactive or inconclusive.

What was measured:
[1] = qHTS assay for small molecule agonists of the p53 signaling pathway (AID 651631; calls by dose curve; further: nearly all actives have a fitted effect of over 15% in size; further: potency means the concentration at half of the fitted maximal effect)
Procedure, shortened: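 Beta-lactamase reporter activity under p53 response elements was quantified in HCT-116 cells by FRET fluorescence, following 16 h incubation with test compounds at 37 °C and 2 h substrate development at room temperature.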

[2] = qHTS assay for small molecules that induce genotoxicity in human embryonic kidney cells expressing luciferase-tagged ATAD5 (AID 651632); further: nearly all actives have a fitted effect of over 15% in size
Procedure, shortened: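 Concentration-response screen for ATAD5 upregulation in HEK293T luciferase reporter cells; 16 hr treatment at 37C, then luminescence after 30 min with Amplite at room temperature.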

[3] = qHTS assay for small molecule agonists of the p53 signaling pathway - cell viability (AID 651633; calls by dose curve; further: nearly all actives have a fitted effect of over 30% in size; further: potency means the concentration at half of the fitted maximal effect)
Procedure, shortened: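 p53RE-bla cells, seeded at 4,000 per well and rested 5 h at 37 C/5% CO2, received compounds in DMSO for 16 h at 37 C. CellTiter-Glo was then added, and luminescence was read after 30 min at room temperature to gauge cytotoxicity.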

[4] = qHTS assay for small molecules that induce genotoxicity in human embryonic kidney cells expressing luciferase-tagged ATAD5 - cell viability (AID 651634; calls by dose curve; further: nearly all actives have a fitted effect of over 25% in size)
Procedure, shortened: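 15.5 hr compound or vehicle exposure of HEK293T cells expressing luciferase-tagged ATAD5 at 37C; live-cell protease activity is read by fluorescence after 30 min of CellTiter-Fluor.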

[5] = qHTS assay for small molecule disruptors of the mitochondrial membrane potential - cell viability (AID 720634; calls by dose curve;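 further: human HepG2 liver cancer cells; series mostly up to about 83 µM; nearly all actives have a fitted effect of over 20% in size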)
Procedure, shortened: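 In this qHTS format, HepG2 cells plated overnight were pinned with compound, incubated 1 hr, and assayed for ATP luminescence with CellTiter-Glo after m-MPI dye addition.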

[6] = qHTS assay for small molecule disruptors of the mitochondrial membrane potential (AID 720635); further: potency means the concentration at half of the fitted maximal effect
Procedure, shortened: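 HepG2 cells (2,000/well) attached overnight at 37C, then took compound for 1 hr at 37C, 5% CO2. Mito-MPS dye was added for 30 min; fluorescence was read at 490/535 nm (monomers) and 540/590 nm (aggregates).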

[7] = qHTS assay to test for compound auto fluorescence at 590 nm (red) in HepG2 cells (AID 720674)
Procedure, shortened: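 Intrinsic compound fluorescence in the red window (Ex/Em 540/590 nm) is measured in attached HepG2 cells exposed for 1 hr, DMSO vehicle as baseline, benchmarked to Rose Bengal sodium.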

[8] = qHTS assay to test for compound auto fluorescence at 535 nm (green) in HepG2 cells (AID 720675)
[9] = qHTS assay to test for compound auto fluorescence at 460 nm (blue) in HEK293 cells (AID 720678)
Procedure, shortened: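 Intrinsic compound fluorescence is recorded in live HEK293 cultures after overnight incubation at 37C, 5% CO2, using excitation 405 nm and emission 460 nm. Values are referenced to triamterene.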

[10] = qHTS assay to test for compound auto fluorescence at 590 nm (red) in HEK293 cells (AID 720679)
Procedure, shortened: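 Red autofluorescence, HEK293 cells: 2,000 cells/well; attach 4-5 hr 37C; add 23 nL cpd or DMSO; incubate o/n 37C 5% CO2; read Ex540/Em590; Rose Bengal sodium reference.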

[11] = qHTS assay to test for compound auto fluorescence at 535 nm (green) in HEK293 cells (AID 720680)
[12] = qHTS assay to test for compound auto fluorescence at 460 nm (blue) in HEK293 cell free culture (AID 720681)
Procedure, shortened: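 Test compounds were pinned into cell-free culture medium (DMEM with 10% FBS) and fluorescence was read directly at Ex/Em 405/460 nm. Signals were expressed as fluorescence equivalents of triamterene, with DMSO vehicle as control.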

[13] = qHTS assay to test for compound auto fluorescence at 535 nm (green) in HEK293 cell free culture (AID 720682)
Procedure, shortened: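 Each library compound, or DMSO control, is added by pintool to medium alone, comprising DMEM and 10% FBS. Emission at 535 nm following 485 nm excitation is quantified against fluorescein.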

[14] = qHTS assay to test for compound auto fluorescence at 590 nm (red) in HEK293 cell free culture (AID 720683)
Procedure, shortened: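 Tox21 10K library compounds were pinned into cell-free DMEM with 10% FBS and fluorescence was read at excitation 540 nm. Activity is expressed as Rose Bengal sodium equivalency.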

[15] = qHTS assay to test for compound auto fluorescence at 590 nm (red) in HepG2 cell free culture (AID 720684)
Procedure, shortened: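 Ex 540 / Em 590 nm read of compound in cell-free MEM (10% FBS). Rose Bengal sodium reference.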

[16] = qHTS assay to test for compound auto fluorescence at 460 nm (blue) in HepG2 cell free culture (AID 720685)
Procedure, shortened: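 Cell-free plates of MEM plus 10% FBS received 23 nL compound or DMSO vehicle; blue-channel (405/460 nm) intensity scored against triamterene as reference fluorophore.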

[17] = qHTS assay to test for compound auto fluorescence at 535 nm (green) in HepG2 cell free culture (AID 720686)
[18] = target: Glucocorticoid receptor (Homo sapiens) (UniProt P04150); assay: qHTS assay to identify small molecule agonists of the glucocorticoid receptor (GR) signaling pathway (AID 720691; active means well fitted activation curve with a large enough effect in the signal ratio in the repeat runs, not every such curve was filed as active; the % refers to the signal ratio)
Chain of Glucocorticoid receptor (Homo sapiens) (P04150 whole entry, looked up): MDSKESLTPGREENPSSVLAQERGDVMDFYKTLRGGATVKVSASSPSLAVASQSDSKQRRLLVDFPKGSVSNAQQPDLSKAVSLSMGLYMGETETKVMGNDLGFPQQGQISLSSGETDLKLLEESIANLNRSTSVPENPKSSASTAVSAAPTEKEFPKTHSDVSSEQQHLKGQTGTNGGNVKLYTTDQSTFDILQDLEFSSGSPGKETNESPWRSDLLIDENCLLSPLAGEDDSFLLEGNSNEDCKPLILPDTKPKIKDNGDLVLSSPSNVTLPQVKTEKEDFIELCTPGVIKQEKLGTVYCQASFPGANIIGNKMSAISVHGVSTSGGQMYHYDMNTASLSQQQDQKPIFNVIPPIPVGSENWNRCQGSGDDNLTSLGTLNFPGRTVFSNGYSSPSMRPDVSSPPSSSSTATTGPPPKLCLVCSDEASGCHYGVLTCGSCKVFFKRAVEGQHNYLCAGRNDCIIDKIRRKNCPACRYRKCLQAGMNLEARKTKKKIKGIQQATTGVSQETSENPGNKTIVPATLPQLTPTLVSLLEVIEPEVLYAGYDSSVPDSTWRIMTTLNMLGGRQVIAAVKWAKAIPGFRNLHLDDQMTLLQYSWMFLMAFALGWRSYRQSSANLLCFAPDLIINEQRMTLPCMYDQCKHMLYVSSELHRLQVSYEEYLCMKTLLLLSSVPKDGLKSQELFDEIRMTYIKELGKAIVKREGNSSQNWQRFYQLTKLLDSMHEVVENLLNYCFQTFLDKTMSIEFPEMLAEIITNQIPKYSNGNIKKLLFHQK
Procedure, shortened: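 Measures GR pathway activation through a GRE-beta-lactamase reporter stably integrated in HeLa cells, with 18 h compound treatment at 37 C and fluorescence detection using a FRET substrate.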

[19] = target: Glucocorticoid receptor (Homo sapiens) (UniProt P04150); assay: qHTS assay to identify small molecule antagonists of the glucocorticoid receptor (GR) signaling pathway (AID 720692; active means well fitted inhibition curve with a large enough effect in the signal ratio in the repeat runs, not every such curve was filed as active; the % refers to the signal ratio; further: potency means the concentration at half of the fitted maximal effect)
Procedure, shortened: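 Tox21 10K library screened in concentration-response for blockade of dexamethasone (5 nM final)-induced GRE-bla reporter activity in HeLa cells; 18 h treatment, fluorescence read.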

[20] = qHTS assay to test for compound auto fluorescence at 460 nm (blue) in HepG2 cells (AID 720687)
Procedure, shortened: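 Cells (2,000/well in MEM with 10% FBS) attached overnight at 37 C, then were exposed to compound or DMSO for 1 hr at 37 C, 5% CO2. Fluorescence read at Ex/Em 405/460 nm, expressed as triamterene-equivalent signal.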

Structure (SMILES)	Potency [1]	Potency [2]	Potency [3]	Potency [4]	Potency [5]	Potency [6]	outcome [7]	outcome [8]	Potency [9]	outcome [10]	outcome [11]	Potency [12]	outcome [13]	outcome [14]	outcome [15]	Potency [16]	outcome [17]	Potency [18]	Potency [19]	Potency [20]
Cc1cnc(C)c(C)n1	inactive	inactive	inactive	inactive	inactive	inactive	inactive	inactive	inactive	inactive	inactive	inactive	inactive	inactive	inactive	inactive	inactive	inactive	inactive	–
COc1ccc(C(=O)c2cccc(O)c2)c(OC)c1	inactive	inactive	inactive	inactive	inactive	30.6 µM (active)	inactive	inactive	inactive	inactive	inactive	inactive	inactive	inactive	inactive	inactive	inactive	inactive	–	inactive
CO[C@@]12[C@H](COC(N)=O)C3=C(C(=O)C(C)=C(N)C3=O)N1C[C@@H]1N[C@@H]12	1.88 µM (active)	–	23.7 µM (active)	–	inactive	inactive	–	inactive	inactive	inactive	inactive	inactive	inactive	inactive	inactive	inactive	inactive	inactive	21.3 µM (active)	inactive
CC(=O)OCC(=O)[C@H]1CC[C@H]2[C@@H]3CCC4=CC(=O)CC[C@]4(C)[C@H]3CC[C@]12C	–	inactive	inactive	inactive	inactive	inactive	inactive	inactive	inactive	inactive	inactive	inactive	inactive	inactive	inactive	inactive	inactive	inactive	0.848 µM (active)	inactive
CCCCCCCC/C=C\CCCCCCCC(=O)OC(CO)CO	–	inactive	inactive	inactive	inactive	inactive	inactive	inactive	inactive	inactive	inactive	inactive	inactive	inactive	inactive	inactive	inactive	inactive	–	–
CCC(C)(O)CCC=C(C)C (stereo not drawn)	–	inactive	inactive	inactive	inactive	inactive	inactive	inactive	inactive	inactive	inactive	inactive	inactive	inactive	inactive	inactive	inactive	–	–	–
OCCSc1ccccc1	inactive	–	inactive	inactive	inactive	inactive	inactive	inactive	inactive	inactive	inactive	inactive	inactive	inactive	inactive	inactive	inactive	inactive	–	inactive
CC(Cl)C(Cl)Cl (stereo not drawn)	–	inactive	inactive	inactive	inactive	inactive	inactive	inactive	inactive	inactive	inactive	inactive	inactive	inactive	–	inactive	inactive	inactive	inactive	inactive
